Results filed as inconclusive are left out. Active and inactive are the calls of the source. Unless noted, calls come from the whole dose curve; as a rule, active = well fitted curve in the direction sought with a large enough effect; inconclusive = small, poorly fitted or top-dose-only effect, or another doubt; inactive = no such curve, though single readings can be large; an effect the other way counts as inactive or inconclusive.
How the values were obtained:
[1] = biological target: Cytochrome P450 3A4 (Homo sapiens) (UniProt P08684); experiment: qHTS Assay for Inhibitors and Substrates of Cytochrome P450 3A4 (AID 884); note: % is set by controls: 0 for no effect and ±100 for the full control effect; nearly all actives have a fitted effect of over 50% in size
Cytochrome P450 3A4 (Homo sapiens), sequence (P08684 whole entry, looked up): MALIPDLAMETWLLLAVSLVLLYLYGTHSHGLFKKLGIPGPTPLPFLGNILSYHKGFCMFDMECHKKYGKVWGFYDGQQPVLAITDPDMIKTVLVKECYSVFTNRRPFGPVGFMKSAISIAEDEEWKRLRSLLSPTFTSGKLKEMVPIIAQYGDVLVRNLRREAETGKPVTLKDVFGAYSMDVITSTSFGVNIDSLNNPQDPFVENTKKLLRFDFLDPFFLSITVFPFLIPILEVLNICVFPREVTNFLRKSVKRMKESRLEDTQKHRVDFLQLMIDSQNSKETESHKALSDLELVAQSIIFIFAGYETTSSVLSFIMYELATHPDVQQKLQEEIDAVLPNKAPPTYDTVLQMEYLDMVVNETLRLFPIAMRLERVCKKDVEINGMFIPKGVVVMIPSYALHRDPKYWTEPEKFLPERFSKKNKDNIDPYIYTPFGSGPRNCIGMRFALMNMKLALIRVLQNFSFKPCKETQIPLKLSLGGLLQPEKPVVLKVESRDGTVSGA
Summary of the method: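 Luminescent readout of luciferin produced by CYP3A4 (20 nM) dealkylation of Luciferin-PPXE, 25 uM (its KM). NADPH-driven reaction ran 60 min at RT after 10 min compound preincubation; data scaled to 57 uM ketoconazole as 100% inhibition.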

[2] = Confirmation and Secondary Assay for Modulators of Hemoglobin Beta Chain Splicing at IVS2 654 locus (AID 910);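 note: HeLa cells stably carrying EGFP split by mutant beta-globin IVS2-654 intron; per-well total GFP intensity by laser scanning cytometry after 2-day treatment; % of control where 0% means no effect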
Summary of the method: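 Readout: per-well total peak green fluorescence (488 nm ex, 500–520 nm em) from objects 5–250 µm, reflecting correct splicing of an EGFP-654 reporter. Compounds were applied for 2 days at 37 °C to overnight-plated HeLa EGFP-654 cells; controls were DMSO and 500 nM IVS2-654 PNA.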

[3] = Confirmation and Secondary Assay for Modulators of Hemoglobin Beta Chain Splicing at IVS2 705 locus (AID 930);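 note: HeLa cells stably expressing the EGFP-705 splicing reporter; GFP fluorescence per well restored by corrected splicing of the IVS2-705 intron in EGFP; % of control where 0% means no effect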
Summary of the method: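 Stable HeLa line with EGFP disrupted by mutant beta-globin intron 2 (705). Overnight attachment, then 2 days of compound at 37C, 5% CO2. Signal: peak GFP intensity summed over objects 5-250 µm.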

[4] = qHTS Assay for Lipid Storage Modulators (AID 1519; calls by dose curve; for activity change, negative = inhibition: % is set by controls: 0 for no effect and ±100 for the full control effect); conditions: Drosophila S3 cells, BODIPY lipid droplet/cell ratio, laser cytometry, cells loaded with oleic acid
Summary of the method: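 Cells seeded at 5,000 per well were treated with compounds over a concentration series and loaded with oleic acid (400 uM, as added). Lipid droplet fluorescence (488 nm excitation, 500-530 nm channel) was read by laser-scanning cytometry and normalized to 20 uM Triacsin C.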

[5] = biological target: ATP-dependent 6-phosphofructokinase (Trypanosoma brucei brucei) (UniProt O15648); experiment: qHTS Assay to Find Inhibitors of T. brucei phosphofructokinase: hit validation (AID 492961);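 note: luminescence reports ADP formed as PFK phosphorylates fructose-6-phosphate with ATP; % is set by controls: 0 for no effect and ±100 for the full control effect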
ATP-dependent 6-phosphofructokinase (Trypanosoma brucei brucei), sequence (O15648 whole entry, looked up): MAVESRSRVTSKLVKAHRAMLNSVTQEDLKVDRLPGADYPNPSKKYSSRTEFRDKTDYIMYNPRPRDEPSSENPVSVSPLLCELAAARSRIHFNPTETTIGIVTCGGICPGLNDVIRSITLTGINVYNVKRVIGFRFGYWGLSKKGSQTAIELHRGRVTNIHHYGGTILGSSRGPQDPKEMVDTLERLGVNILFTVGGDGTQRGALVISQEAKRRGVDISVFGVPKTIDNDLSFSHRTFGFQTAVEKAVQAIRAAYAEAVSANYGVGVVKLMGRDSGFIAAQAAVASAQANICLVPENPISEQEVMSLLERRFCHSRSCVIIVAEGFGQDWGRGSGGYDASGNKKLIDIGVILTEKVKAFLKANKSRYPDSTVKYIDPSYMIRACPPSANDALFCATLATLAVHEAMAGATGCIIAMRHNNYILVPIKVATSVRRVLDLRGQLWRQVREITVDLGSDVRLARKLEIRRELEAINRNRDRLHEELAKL
Summary of the method: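 In this biochemical qHTS validation, titrated compounds were tested against 1.25 nM PFK with 0.1 mM ATP and 0.5 mM F6P. Percent activity came from controls lacking or containing enzyme.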

[6] = biological target: Luciferin 4-monooxygenase (Photinus pyralis) (UniProt P08659); experiment: Biochemical firefly luciferase enzyme assay for NPC (AID 624030);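 note: purified P. pyralis luciferase at 10 nM with luciferin and ATP substrate; 0% = DMSO and -100% = full luciferase inhibition by PTC124 control; nearly all actives have a fitted effect of over 70% in size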
Luciferin 4-monooxygenase (Photinus pyralis), sequence (P08659 whole entry, looked up): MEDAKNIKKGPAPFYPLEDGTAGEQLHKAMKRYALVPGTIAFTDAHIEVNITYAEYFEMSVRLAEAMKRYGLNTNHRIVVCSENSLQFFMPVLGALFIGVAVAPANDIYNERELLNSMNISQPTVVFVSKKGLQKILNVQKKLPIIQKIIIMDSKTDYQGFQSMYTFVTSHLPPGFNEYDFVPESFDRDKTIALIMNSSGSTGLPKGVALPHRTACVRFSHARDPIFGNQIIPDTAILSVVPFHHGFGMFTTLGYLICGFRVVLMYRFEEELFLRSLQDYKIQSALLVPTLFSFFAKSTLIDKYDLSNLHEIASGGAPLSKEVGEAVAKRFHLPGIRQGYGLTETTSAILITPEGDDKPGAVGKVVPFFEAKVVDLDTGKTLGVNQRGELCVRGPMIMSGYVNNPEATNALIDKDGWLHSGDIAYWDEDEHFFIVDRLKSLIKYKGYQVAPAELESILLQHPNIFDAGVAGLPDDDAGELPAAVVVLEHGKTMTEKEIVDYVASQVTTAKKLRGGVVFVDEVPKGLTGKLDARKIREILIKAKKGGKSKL
Summary of the method: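 Direct inhibition of firefly luciferase enzyme (10 nM final, 50 mM Tris Acetate) assessed by luminescence within 5 minutes. Percent activity scaled between DMSO and PTC124 positive control, with concentration-effect curves classified by fit quality and response.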

[7] = S16 Schwann cell viability assay (CellTiter-Glo assay) (AID 624031);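 note: cellular ATP luminescence as a viability measure; plate controls were DMSO-treated cells for no effect and cell-free wells for full effect; nearly all actives have a fitted effect of over 70% in size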
Summary of the method: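 Native S16 Schwann cells (rat), serum-containing medium, overnight attachment then 24 h drug exposure at 37 °C/5% CO2. CellTiter-Glo ATP signal; normalized to cell-free and vehicle wells.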

[8] = S16 Schwann cell PMP22 intronic element firefly luciferase assay (AID 624032);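 note: plate controls were DMSO for no effect and PTC124 positive control mean for full effect; nearly all actives have a fitted effect of over 30% in size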
Summary of the method: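 Luciferase reporter of PMP22 intronic-element expression in stably transfected S16 rat Schwann cells, read by ONE-Glo luminescence after 24 h compound exposure at 37 C. Activity scaled between DMSO (0%) and positive-control PTC124; concentration-effect curves quality-classified.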

[9] = Primary qHTS for inhibitors of SARS-S pseudo-typed particle cell entry (AID 1479145; calls by dose curve; note: potency is the fitted concentration of half-maximal effect; nearly all actives have a fitted effect of over 45% in size); conditions: outcome: dose series up to 57.1 µM unless noted
[10] = Primary qHTS for inhibitors of MERS-S pseudo-typed particle cell entry (AID 1479149; calls by dose curve; note: % is set by controls: 0 for no effect and ±100 for the full control effect; nearly all actives have a fitted effect of over 60% in size); conditions: outcome: dose series up to 57.1 µM unless noted
[11] = Primary qHTS to identify inhibitors of SARS-CoV-2 cell entry (AID 1645846; calls by dose curve; note: nearly all actives have a fitted effect of over 45% in size); conditions: SARS-CoV-2 pseudovirus cell entry assay, luminescence; activity change, negative = inhibition: at 57.1 µM (top of the series) unless noted
Summary of the method: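 Luminescence readout (Bright-Glo luciferase) 48 h after pseudoparticle addition. HEK293-ACE2 cells, 1500/well; compound pre-incubation 1 h; Normalized to spike PP and bald PP.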

[12] = NCATS anti-infectives library activity on HEK293 viability as a counter-qHTS vs the C. elegans viability qHTS (AID 1745854);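 note: potency is the fitted concentration of half-maximal effect; HEK293 cells exposed to compounds for 24 hr before the viability read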
Summary of the method: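 Counter-screen for cytotoxicity: HEK293, 24 hr, 37C, compounds up to 41.7 uM final (a dilution series, 1:5). Readout CellTiter-Glo luminescence, 10 min RT. Digitonin control, 83.3 uM final.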

[13] = NCATS anti-infectives library activity on the primary C. elegans qHTS viability assay (AID 1745855; calls by dose curve; note: potency is the fitted concentration of half-maximal effect)
Summary of the method: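 GFP read-out by 488 nm laser cytometry at day 0, 3 and 7, gated on object perimeter, area and peak intensity, scored viability of PE254-GFP-FLuc worms exposed to compound in S medium with bacterial capsules at 21 °C.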

[14] = biological target: Glutathione peroxidase 1 (Homo sapiens) (UniProt P07203); experiment: Primary qHTS Assay for Inhibitors of Recombinant Selenoprotein Glutathione Peroxidase 1 (GPX1) (AID 1845191); note: nearly all actives have a fitted effect of over 65% in size
Glutathione peroxidase 1 (Homo sapiens), sequence (P07203 whole entry, looked up): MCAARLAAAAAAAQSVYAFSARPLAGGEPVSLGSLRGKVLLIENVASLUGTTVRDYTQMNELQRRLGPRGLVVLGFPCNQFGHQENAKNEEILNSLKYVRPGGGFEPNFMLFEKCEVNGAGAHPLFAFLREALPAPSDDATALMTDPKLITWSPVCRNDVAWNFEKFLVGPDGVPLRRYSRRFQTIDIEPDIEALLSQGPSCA
Summary of the method: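 NADPH consumption tracked by fluorescence at 340/450 nm between t=0 and t=15 min, room temperature. Final mix: 10 nM GPX1, 100 nM glutathione reductase, 1 mM GSH, 0.5 mM NADPH, 0.5 mM cumene hydroperoxide, 0.01% BSA; 30 min compound–enzyme preincubation.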

[15] = biological target: Phospholipid hydroperoxide glutathione peroxidase GPX4 (Homo sapiens) (UniProt P36969); experiment: Primary qHTS Assay for Inhibitors of Recombinant Selenoprotein Glutathione Peroxidase 4 (GPX4) (AID 1845192); note: nearly all actives have a fitted effect of over 65% in size
Phospholipid hydroperoxide glutathione peroxidase GPX4 (Homo sapiens), sequence (P36969 whole entry, looked up): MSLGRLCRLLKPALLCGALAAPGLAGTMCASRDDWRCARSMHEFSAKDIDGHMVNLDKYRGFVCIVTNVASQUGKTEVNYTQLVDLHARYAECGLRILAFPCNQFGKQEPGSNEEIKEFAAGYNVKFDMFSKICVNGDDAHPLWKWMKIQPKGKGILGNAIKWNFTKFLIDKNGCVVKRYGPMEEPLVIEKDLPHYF
Summary of the method: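 NADPH consumption followed by fluorescence at 340/450 nm, t=0 and after 15 min at room temperature. Reaction started with cumene hydroperoxide (0.5 mM final) after 30 min compound–GPX4 preincubation; final 200 nM GPX4, 100 nM GR, 1 mM GSH, 0.5 mM NADPH.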

[16] = qHTS profiling for inhibitors of Plasmodium falciparum proliferation (AID 504749); note: nearly all actives have a fitted effect of over 60% in size; note: potency is the fitted concentration of half-maximal effect;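 for activity, negative = inhibition: 0% = DMSO vehicle and full inhibition = artemisinin control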; conditions: P. falciparum in erythrocytes, SYBR Green DNA, 72 h, at 28.7 µM (top of the series)
Summary of the method: (§1)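 SYBR Green fluorescence of parasite DNA, read after lysis and overnight dark incubation, measured growth over 72 h in erythrocyte culture at 0.3% parasitemia and 2.5% hematocrit. Data normalised to DMSO and 0.29 uM artemisinin, with plate-drift correction.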

7G8 = experiment: as above; conditions: P. falciparum in erythrocytes, SYBR Green DNA, 72 h; series mostly up to 12.8 µM
Summary of the method: as §1

AA1029 = experiment: as above; conditions: P. falciparum in erythrocytes, SYBR Green DNA, 72 h; series mostly up to 28.7 µM
Summary of the method: as §1

AS120 = experiment: as above; conditions: P. falciparum in erythrocytes, SYBR Green DNA, 72 h; series mostly up to 28.7 µM
Summary of the method: as §1

ATS95 = experiment: as above; conditions: P. falciparum in erythrocytes, SYBR Green DNA, 72 h; series mostly up to 28.7 µM
Summary of the method: as §1

C2A = experiment: as above; conditions: P. falciparum in erythrocytes, SYBR Green DNA, 72 h; series mostly up to 28.7 µM
Summary of the method: as §1

CP185 = experiment: as above; conditions: P. falciparum in erythrocytes, SYBR Green DNA, 72 h; series mostly up to 28.7 µM
Summary of the method: as §1

CP192 = experiment: as above; conditions: P. falciparum in erythrocytes, SYBR Green DNA, 72 h; series mostly up to 28.7 µM
Summary of the method: as §1

CP201 = experiment: as above; conditions: P. falciparum in erythrocytes, SYBR Green DNA, 72 h; series mostly up to 28.7 µM
Summary of the method: as §1

CP203 = experiment: as above; conditions: P. falciparum in erythrocytes, SYBR Green DNA, 72 h; series mostly up to 28.7 µM
Summary of the method: as §1

CP211 = experiment: as above; conditions: P. falciparum in erythrocytes, SYBR Green DNA, 72 h; series mostly up to 28.7 µM
Summary of the method: as §1

CP215 = experiment: as above; conditions: P. falciparum in erythrocytes, SYBR Green DNA, 72 h; series mostly up to 28.7 µM
Summary of the method: as §1

CC(=O)OC1C[C@H](O[C@@H]2C(O)C[C@H](O[C@@H]3C(O)C[C@@H](OC4CC[C@]5(C)C(CCC6C5CC(O)[C@@]5(C)C(C7=CC(=O)OC7)CC[C@@]65O)C4)OC3C)OC2C)O[C@H](C)[C@H]1O[C@H]1OC(CO)C(O)C(O)C1O (stereo not given in full)
active: Potency [9] 0.794 µM | Potency [12] 0.199 µM | Potency [13] 8.16 µM | Potency (7G8) 8.91 µM
-96.3%: activity change, negative = inhibition [11]
inactive: Potency [1] | Potency [2] | Potency [3] | activity change, negative = inhibition ([4]; at 57.5 µM (top of the series)) 1.49% | Potency [5] | Potency [6] | Potency [7] | Potency [8] | Potency [10] | Potency [14] | Potency [15] | activity, negative = inhibition ([16]; parasite line A) -17.9% | activity, negative = inhibition ([16]; parasite line B) 17.8% | Potency (AA1029) | Potency (AS120) | Potency (ATS95) | Potency (C2A) | Potency (CP185) | Potency (CP192) | Potency (CP201) | Potency (CP203) | Potency (CP211) | Potency (CP215)
24.4%: max response ([4]; measured here: lipid channel max response)
20.6%: max response ([4]; measured here: cell count channel max response)

From PubChem BioAssay (NCATS)
